Source: PubChem
Hits are enriched below; roughly 7.9% of the tested compounds scored in any of these assays.
PLAP activator = PLAP enzyme activators, biochemical, luminescence, HTS | Alkaline phosphatase, placental type (Homo sapiens), P05187 | purified PLAP enzyme, luminescent substrate read-out; active compounds read high | activation fold at 20 µM | 1.2% of 96,000 active | AID 696, 2007; in the data active = activation fold above about 2
M1 ag = M1 muscarinic receptor agonists, primary screen, CHO-M1 cells, Fluo-4 calcium, agonist mode | Muscarinic acetylcholine receptor M1 | Fluo-4 calcium fluorescence; active compounds read high | B-score at 10 µM | 3% of 64,000 active | AID 626, 2007;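 active = fluorescence rise, raw or as B-score row- and column-corrected plate score, outside the 99.7% band of its plate's samples, either direction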
Cav32 inh = Cav3.2 calcium influx blockers – cell-based, Fluo-4 calcium fluorescence, FDSS, MLSMR library, primary screen | Cav3.2-expressing cells; active compounds read low | AID 449739, 2010 | B-score at 10 µM | 4% of 100,000 active;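 active = single-dose well whose peak fluorescence ratio is a statistical outlier from its plate by either plate-standardised score or position-corrected B-score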
HER2 expr 66K = inhibitors of Her2 protein expression, primary screen, SKBR-3 cells, AlphaScreen, 66K library. AID 645, 2007. 0.69% of 65,000 active. SKBR-3 HER2 protein level, 18-24 h; active compounds read low. HER2 level % of control, % at 10 µM. Receptor tyrosine-protein kinase erbB-2 (Homo sapiens), P04626;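 active = HER2 level under 5% of the carrier-only control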;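 also: 100% = DMSO carrier and 0% = 500 nM PU-H71 HSP90 inhibitor; lower value means stronger loss of Her2 protein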
Target sequence (P04626 whole entry, looked up): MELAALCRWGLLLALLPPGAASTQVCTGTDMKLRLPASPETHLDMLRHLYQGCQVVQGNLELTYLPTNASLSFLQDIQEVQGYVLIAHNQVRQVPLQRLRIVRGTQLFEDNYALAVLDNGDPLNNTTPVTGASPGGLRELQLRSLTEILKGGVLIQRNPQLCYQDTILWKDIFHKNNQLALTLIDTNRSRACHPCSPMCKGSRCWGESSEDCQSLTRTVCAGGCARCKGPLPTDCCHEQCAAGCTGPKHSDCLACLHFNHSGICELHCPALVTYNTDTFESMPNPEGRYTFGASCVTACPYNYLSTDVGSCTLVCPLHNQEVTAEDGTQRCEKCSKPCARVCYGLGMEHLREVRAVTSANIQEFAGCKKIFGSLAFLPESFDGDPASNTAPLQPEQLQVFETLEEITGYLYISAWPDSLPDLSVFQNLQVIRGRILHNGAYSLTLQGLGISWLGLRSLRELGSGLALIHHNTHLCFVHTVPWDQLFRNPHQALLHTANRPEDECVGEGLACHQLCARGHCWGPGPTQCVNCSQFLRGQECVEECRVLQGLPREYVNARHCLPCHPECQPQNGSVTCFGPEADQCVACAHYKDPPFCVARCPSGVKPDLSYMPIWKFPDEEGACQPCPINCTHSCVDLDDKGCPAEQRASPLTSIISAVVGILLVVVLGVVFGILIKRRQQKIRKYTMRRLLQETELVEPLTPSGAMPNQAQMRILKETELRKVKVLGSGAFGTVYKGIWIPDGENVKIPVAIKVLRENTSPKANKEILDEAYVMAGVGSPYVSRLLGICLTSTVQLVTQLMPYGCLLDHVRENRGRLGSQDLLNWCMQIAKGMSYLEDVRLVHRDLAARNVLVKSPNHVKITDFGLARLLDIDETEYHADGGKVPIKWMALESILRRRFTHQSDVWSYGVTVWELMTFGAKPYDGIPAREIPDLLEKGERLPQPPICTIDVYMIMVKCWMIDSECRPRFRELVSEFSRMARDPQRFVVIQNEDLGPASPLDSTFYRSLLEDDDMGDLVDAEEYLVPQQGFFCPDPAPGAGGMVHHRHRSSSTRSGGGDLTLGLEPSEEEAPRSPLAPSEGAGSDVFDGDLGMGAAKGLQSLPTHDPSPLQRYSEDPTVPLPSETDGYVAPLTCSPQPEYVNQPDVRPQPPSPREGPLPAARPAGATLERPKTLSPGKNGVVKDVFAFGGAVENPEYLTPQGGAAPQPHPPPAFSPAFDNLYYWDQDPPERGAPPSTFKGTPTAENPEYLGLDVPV
M1 antagonist = antagonists of rat M1 muscarinic receptor; B-score at 10 µM; CHO-M1 cells, Fluo-4 calcium, ACh EC80 antagonist mode; active compounds read low; 3.4% of 64,000 active;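 active = calcium fluorescence response, raw or row-and-column corrected B-score, differing from the plate sample mean either way at a set confidence level, mostly lower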
Numbers without * were called inactive; . = no result given.

SMILES	PLAP activator	M1 ag	Cav32 inh	HER2 expr 66K	M1 antagonist
COc1ccc(C(NC(C)=O)c2ccc3cccnc3c2O)c(OC)c1 (stereo not given)	2.4*	0.86	0.28	42	0.16
c1ccc(CCCNc2ncnc3nc[nH]c23)cc1	1.9	1.7	0.19	87	-0.45
COc1cccc(OCCCN2CCCCC2)c1	1.1	-0.53	0.59	94	-0.52
Cc1ccc(S(=O)(=O)Nc2nc3ccc(S(=O)(=O)N4CCCC4)cc3s2)cc1	1.3	0.33	-0.71	181	0.51
Cc1cc2cc(CN(Cc3ccco3)C(=O)NCc3ccccc3)c(=O)[nH]c2cc1C	1.4	0.97	-7.4*	74	0.056
COc1ccc(OC)c(Nc2cc(C)nc3ccccc23)c1	0.7	0.33	-0.095	62	-0.033
COCOc1ccc(C=O)cc1OCOC	.	.	0.19	.	.
COc1ccc(OC)c(NC(=O)Cn2cccc2)c1	1.1	-0.24	-0.062	87	1.1
O=C(CSc1nc2ccccc2[nH]1)Nc1ccccc1N1CCOCC1	1.8	0.92	0.15	97	0.43
N#Cc1ccc(OCc2nnc(SCC(=O)c3ccccc3)n2-c2ccccc2)cc1	.	.	0.23	.	.
O=c1c(O)c(-c2cccs2)oc2ccc(Cl)cc12	1	.	-4.8*	.	.
CC1=CCC2C(=O)N(c3ccc4ccccc4n3)C(=O)C2C1 (stereo not given)	1.1	-0.0096	0.21	104	-0.2
O=C(OC(C(=O)NCC1CCCO1)c1ccc(F)cc1)c1cccs1 (stereo not given)	.	.	1.3	.	.
COc1cccc(OC)c1OCCNCC1COc2ccccc2O1 (stereo not given)	.	.	-1.8	.	.
C=C(C)COc1ccc(-c2n[nH]c(C)c2Oc2ccccc2OC)c(O)c1	1.7	0.16	-0.54	-6.3*	0.38
COc1ccc(C(=O)Nn2cnc3scc(-c4cccs4)c3c2=O)c(O)c1	.	-0.089	-9*	71	-0.16
O=C(NCc1ccco1)c1ccccc1Nc1ccc(F)cc1	0.7	0.11	-6*	110	-0.91
O=C(CCN1C(=O)/C(=C/c2cccc(Br)c2)SC1=S)NNC(=O)c1cccnc1	2.2*	.	-0.0084	.	.
O=C(CN1CCCC1)Nc1c2c(nc3ccccc13)N(Cc1ccccc1)CC2	2*	.	1.1	.	.
COc1ccc(NC(=S)N2C3CCC2CC(NC(=O)NC24CC5CC(CC(C5)C2)C4)C3)c(OC)c1 (stereo not given)	2.5*	.	-0.41	.	.
CCOc1cc(C(=O)NCCOC)ccc1OC	0.8	0.05	0.75	-8.0*	-0.15
CCOC(=O)Cc1csc(N/N=C/c2ccc(C(F)(F)F)cc2)n1	1	.	.	.	.
Cc1sc(CO)c(Sc2ccccc2)c1C(=O)O	1.1	0.78	.	93	-0.23
COc1ccc(C2=NO[C@@H]3C(=O)N(c4cccc(C)c4C)C(=O)[C@H]23)cc1OC	0.8	0.24	-0.31	88	0.91*
CCc1ccc(OCC(=O)N/N=C2\CC(=O)c3ccccc32)cc1	2.4*	.	-1.7	.	.
SMILES	PLAP activator	M1 ag	Cav32 inh	HER2 expr 66K	M1 antagonist
CCN(CC)c1ccc2cc(-c3nnc(-c4ccccc4)o3)c(=O)oc2c1	.	.	-11*	.	.
COC(=O)c1ccccc1NC(=O)CSc1nnc(-c2ccc(OC)cc2)n1C	.	.	0.49	.	.
O=C(CCc1ccccc1)N1CCN(c2ccc(Cl)cc2)CC1	1.2	.	-5*	.	.
CCOc1ccc(C2OC34CCCCC3C(C#N)(C#N)C2(C#N)C(=N)O4)cc1OC (stereo not given)	1	.	1.8	.	.
Cc1ccc(CC(=O)Nc2nc3c(s2)CCCC3)cc1	0.7	.	-5.2*	.	.
O=C(COc1ccc(Cl)cc1Cl)Nc1nc2n(n1)C(c1ccccc1)CC(=O)N2 (stereo not given)	1.6	0.027	-3.7*	81	0.53
Cn1c(OCc2ccc3c(c2)OCO3)nc2c1c(=O)n(Cc1cccc(Cl)c1)c(=O)n2C	.	0.048	-0.78	104	-0.51
Cc1ccc(N2CCN(C(=O)CCc3nc4ccccc4[nH]3)CC2)c(C)c1	.	.	-4.8*	.	.
CCN(CC)S(=O)(=O)c1ccc(C(=O)Nc2cccc(C)c2)cc1	1.1	.	-1.6	.	.
Cc1[nH]c2ccc(CNS(=O)(=O)c3ccc(S(=O)(=O)N4CCOCC4)cc3)cc2c1C	1.7	-0.37	0.2	88	-0.059
Cc1nc(-n2[nH]c3c(c2=O)CCCC3)[nH]c(=O)c1Cc1ccccc1	1.9	.	0.92	.	.
Cn1c(Cn2c(=O)sc3ccccc32)nnc1SCC(=O)Nc1ccc2c(c1)OCO2	.	0.43	-0.12	104	0.79
